According to PMC5700166:

Columns and labels:
Assay in all cases: protein-binding microarray (PBM); PBM: ~300 nM protein, 6 mM HEPES pH 7.8, 80 mM KCl, 0.5 mM EDTA, 0.5 mM EGTA, 6% glycerol, 35 ng/ul poly-dIdC, 1% milk, 1 h, room temperature; Ap Aiptasia and Nv Nematostella (sea anemones) / Co Capsaspora / Aq Amphimedon (sponge) / Dm Drosophila / Hu human; RHD is the Rel homology domain; high values mean tight binding
Settings in all cases: dsDNA, one strand shown
[1] = biological target: T1, GST-Ap-NF-kB RHD (Exaiptasia pallida (Aiptasia), UniProt A0A913YAJ5 2-422)
T1 sequence: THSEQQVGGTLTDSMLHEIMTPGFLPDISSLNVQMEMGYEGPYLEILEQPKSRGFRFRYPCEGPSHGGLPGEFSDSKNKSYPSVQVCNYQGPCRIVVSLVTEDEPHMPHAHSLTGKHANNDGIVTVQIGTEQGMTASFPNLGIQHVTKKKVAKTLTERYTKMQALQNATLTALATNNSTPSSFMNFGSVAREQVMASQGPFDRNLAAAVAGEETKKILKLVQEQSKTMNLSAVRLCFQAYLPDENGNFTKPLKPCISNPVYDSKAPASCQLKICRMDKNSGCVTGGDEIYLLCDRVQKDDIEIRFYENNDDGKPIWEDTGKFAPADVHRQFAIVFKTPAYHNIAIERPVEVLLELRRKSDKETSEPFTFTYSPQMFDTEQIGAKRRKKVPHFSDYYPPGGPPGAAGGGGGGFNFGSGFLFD

[2] = biological target: T2, GST-Nv-NF-kB (Cys allele) (Nematostella vectensis, UniProt E5G601 2-411)
T2 sequence: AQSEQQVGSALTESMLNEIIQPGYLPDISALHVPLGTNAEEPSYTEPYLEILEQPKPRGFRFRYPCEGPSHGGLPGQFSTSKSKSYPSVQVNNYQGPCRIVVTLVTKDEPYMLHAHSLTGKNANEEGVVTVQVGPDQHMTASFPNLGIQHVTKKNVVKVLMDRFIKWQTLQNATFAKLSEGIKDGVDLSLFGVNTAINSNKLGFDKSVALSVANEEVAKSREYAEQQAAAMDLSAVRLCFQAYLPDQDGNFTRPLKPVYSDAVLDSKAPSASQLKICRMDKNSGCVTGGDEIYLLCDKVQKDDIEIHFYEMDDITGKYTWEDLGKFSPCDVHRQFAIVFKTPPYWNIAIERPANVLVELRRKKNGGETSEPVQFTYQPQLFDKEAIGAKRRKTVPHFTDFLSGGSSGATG

[3] = biological target: T3, GST-Co-NF-kB (Capsaspora owczarzaki, UniProt F1ARL5 200-546)
T3 sequence: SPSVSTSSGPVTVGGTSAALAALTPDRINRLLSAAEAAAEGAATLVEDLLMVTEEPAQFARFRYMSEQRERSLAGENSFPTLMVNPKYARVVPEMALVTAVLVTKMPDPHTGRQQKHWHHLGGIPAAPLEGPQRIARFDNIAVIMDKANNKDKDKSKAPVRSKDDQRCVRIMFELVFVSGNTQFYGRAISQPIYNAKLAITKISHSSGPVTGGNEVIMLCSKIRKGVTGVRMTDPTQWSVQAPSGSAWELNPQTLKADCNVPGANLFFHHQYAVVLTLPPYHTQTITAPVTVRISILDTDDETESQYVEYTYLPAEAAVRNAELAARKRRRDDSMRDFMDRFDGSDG

[4] = biological target: T4, GST-Dm-Relish (Drosophila melanogaster, UniProt Q94527 99-473)
T4 sequence: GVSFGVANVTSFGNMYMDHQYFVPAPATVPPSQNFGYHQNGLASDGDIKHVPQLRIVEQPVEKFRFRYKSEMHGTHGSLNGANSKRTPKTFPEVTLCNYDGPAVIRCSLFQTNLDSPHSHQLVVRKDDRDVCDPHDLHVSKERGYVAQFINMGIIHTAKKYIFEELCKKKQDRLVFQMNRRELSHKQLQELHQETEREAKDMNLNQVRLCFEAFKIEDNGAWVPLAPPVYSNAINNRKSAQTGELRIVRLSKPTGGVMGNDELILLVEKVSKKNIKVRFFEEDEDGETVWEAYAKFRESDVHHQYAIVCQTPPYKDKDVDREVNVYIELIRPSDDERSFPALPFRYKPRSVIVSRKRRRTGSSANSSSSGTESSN

[5] = biological target: T5, GST-Aq-NF-kB (Amphimedon queenslandica, UniProt A9Y5G7 2-389)
T5 sequence: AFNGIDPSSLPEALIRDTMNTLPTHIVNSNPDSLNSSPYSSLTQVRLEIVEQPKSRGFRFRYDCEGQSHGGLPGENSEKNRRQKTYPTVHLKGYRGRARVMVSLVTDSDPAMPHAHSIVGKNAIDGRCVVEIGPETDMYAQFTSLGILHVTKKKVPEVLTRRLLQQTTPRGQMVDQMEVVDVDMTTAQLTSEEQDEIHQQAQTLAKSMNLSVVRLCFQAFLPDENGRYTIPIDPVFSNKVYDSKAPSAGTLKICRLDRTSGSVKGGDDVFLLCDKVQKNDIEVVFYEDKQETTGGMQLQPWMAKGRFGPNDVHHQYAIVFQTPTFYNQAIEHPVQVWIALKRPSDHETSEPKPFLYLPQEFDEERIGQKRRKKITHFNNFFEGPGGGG

Sequence	binding signal [1]	binding signal [2]	binding signal [3]	binding signal [4]	binding signal [5]
CCGATTAACATCAATAAATACCCTGATGTTAATCGGGTCTTGATTCGCTTGACGCTGCTG	3.73 z-score	5.36 z-score	2.51 z-score	4.58 z-score	4.69 z-score
CCGATTAACATCAGAATATTCCCTGATGTTAATCGGGTCTTGATTCGCTTGACGCTGCTG	5.6 z-score	6.1 z-score	3.41 z-score	3.01 z-score	5.6 z-score
CCGATTAACATCAGGACTTCCCATGATGTTAATCGGGTCTTGATTCGCTTGACGCTGCTG	3.08 z-score	2.46 z-score	1.82 z-score	7.81 z-score	4.72 z-score
CCGATTAACATCAGGTTTTCCCATGATGTTAATCGGGTCTTGATTCGCTTGACGCTGCTG	3.58 z-score	3.91 z-score	4.33 z-score	5.47 z-score	4.82 z-score
CCGATTAACATCACGCAACCCCCTGATGTTAATCGGGTCTTGATTCGCTTGACGCTGCTG	5.37 z-score	3.7 z-score	2 z-score	5.08 z-score	3.89 z-score
CCGATTAACATCACCCCTCCCCGTGATGTTAATCGGGTCTTGATTCGCTTGACGCTGCTG	5.01 z-score	3.48 z-score	4.15 z-score	3.47 z-score	3.26 z-score
CCGATTAACATCAGGGTGTTTTATGATGTTAATCGGGTCTTGATTCGCTTGACGCTGCTG	2.75 z-score	2.67 z-score	1.55 z-score	3.11 z-score	4.69 z-score
CCGATTAACATCACGTAAACCCCTGATGTTAATCGGGTCTTGATTCGCTTGACGCTGCTG	3.55 z-score	2.68 z-score	1.08 z-score	6.43 z-score	3.41 z-score
CCGATTAACATCACAACCCCCCCTGATGTTAATCGGGTCTTGATTCGCTTGACGCTGCTG	5.55 z-score	3.59 z-score	3.83 z-score	6.16 z-score	4.6 z-score
CCGATTAACATCAAAAGACCCCCTGATGTTAATCGGGTCTTGATTCGCTTGACGCTGCTG	6.38 z-score	5.12 z-score	3.12 z-score	8.16 z-score	6.25 z-score
CCGATTAACATCAGAAGATTCCCTGATGTTAATCGGGTCTTGATTCGCTTGACGCTGCTG	3.38 z-score	4.85 z-score	3.43 z-score	3.48 z-score	5.19 z-score
CCGATTAACATCAGGGAAAACCATGATGTTAATCGGGTCTTGATTCGCTTGACGCTGCTG	3.89 z-score	5.15 z-score	4.31 z-score	5.57 z-score	5.29 z-score
CCGATTAACATCAGGGGGATGTATGATGTTAATCGGGTCTTGATTCGCTTGACGCTGCTG	4.97 z-score	4.88 z-score	4.13 z-score	4.17 z-score	4.11 z-score
CCGATTAACATCACGGCTTTCCCTGATGTTAATCGGGTCTTGATTCGCTTGACGCTGCTG	2.31 z-score	3.5 z-score	2.32 z-score	2.21 z-score	3.7 z-score
CCGATTAACATCAAGGGGGTAAATGATGTTAATCGGGTCTTGATTCGCTTGACGCTGCTG	5.28 z-score	3.77 z-score	6.69 z-score	2.72 z-score	4.26 z-score
CCGATTAACATCAAATTCCCGTATGATGTTAATCGGGTCTTGATTCGCTTGACGCTGCTG	2.44 z-score	4.38 z-score	2.65 z-score	3.19 z-score	3.72 z-score
CCGATTAACATCAAAACTTCCCATGATGTTAATCGGGTCTTGATTCGCTTGACGCTGCTG	3.04 z-score	3.7 z-score	2.63 z-score	4.52 z-score	4.42 z-score
CCGATTAACATCAGGCCATCCCCTGATGTTAATCGGGTCTTGATTCGCTTGACGCTGCTG	3.87 z-score	4.02 z-score	1.22 z-score	7.89 z-score	5.6 z-score
CCGATTAACATCACTAATTTCCCTGATGTTAATCGGGTCTTGATTCGCTTGACGCTGCTG	3.79 z-score	4.55 z-score	4.57 z-score	2.5 z-score	4.09 z-score
CCGATTAACATCAGGGAAATTCATGATGTTAATCGGGTCTTGATTCGCTTGACGCTGCTG	4.54 z-score	6.28 z-score	4.15 z-score	2.26 z-score	5.94 z-score
CCGATTAACATCAGGGAATTCCATGATGTTAATCGGGTCTTGATTCGCTTGACGCTGCTG	5.46 z-score	6.55 z-score	3.71 z-score	7.15 z-score	6.68 z-score
CCGATTAACATCAAATTGCCCCCTGATGTTAATCGGGTCTTGATTCGCTTGACGCTGCTG	4.13 z-score	3.94 z-score	4.71 z-score	3.33 z-score	4.88 z-score
CCGATTAACATCAGAATGCCCCCTGATGTTAATCGGGTCTTGATTCGCTTGACGCTGCTG	4.74 z-score	5.02 z-score	2.56 z-score	3.56 z-score	5.26 z-score
CCGATTAACATCAGGCCTCCCCCTGATGTTAATCGGGTCTTGATTCGCTTGACGCTGCTG	4.86 z-score	4.22 z-score	4.14 z-score	6 z-score	6.6 z-score
CCGATTAACATCAACCCTCCCCCTGATGTTAATCGGGTCTTGATTCGCTTGACGCTGCTG	3.89 z-score	3.26 z-score	4.5 z-score	2.76 z-score	3.64 z-score
CCGATTAACATCAGGATGTTCCCTGATGTTAATCGGGTCTTGATTCGCTTGACGCTGCTG	2.3 z-score	1.77 z-score	1.42 z-score	1.99 z-score	4.33 z-score
CCGATTAACATCAGGGCCCCCCCTGATGTTAATCGGGTCTTGATTCGCTTGACGCTGCTG	6.57 z-score	4.21 z-score	2.89 z-score	6.49 z-score	7.6 z-score
CCGATTAACATCAGGGGTATAACTGATGTTAATCGGGTCTTGATTCGCTTGACGCTGCTG	1.94 z-score	1.77 z-score	3.43 z-score	1.06 z-score	2.25 z-score
